# Experimental data published in the supplement of paper PMC6555819.
# Experiments:
# Assay in all cases: PBM binding z-score (relative to random genomic background probes); higher = stronger binding; sequences stand for … in GC…GCGATTGACAGCGTAGAATGAAGG
# [1] = test system: RARb homodimer (NR concentration 270 nM)
# Outline: (§1)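 Probes were double-stranded and carried 34-nt variable regions with direct-repeat seeds, single-nucleotide variants, half-site ablations and random human genomic background sequences, printed on custom Agilent 4×180K protein-binding microarrays. Arrays were incubated 1 h with ligand-free nuclear receptor dimers in PBS pH 7.4, 2% milk, 0.02% Triton X-100, 1 mM DTT, 0.2 mg/mL BSA and 0.4 mg/ml salmon testes DNA. Antibodies against each partner (one per run) detected binding, and scanned fluorescence was regression-normalized. Binding z-scores use the random background probes as reference.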
# [2] = test system: RARg:RXRa (NR concentration 270 nM, RXRa partner concentration 90 nM)
# Outline: as §1
# [3] = test system: RARg homodimer (NR concentration 270 nM)
# Outline: as §1
# [4] = test system: RXRa DBDmut IVT, anti-RXR (DBD mutation: RXRa K156A/R161A, NR concentration 90 nM)
# Outline: as §1
# [5] = test system: RXRa homodimer (NR concentration 180 nM)
# Outline: as §1
# [6] = test system: THRa:RXRa (NR concentration 90 nM, RXRa partner concentration 90 nM)
# Outline: as §1
# [7] = test system: THRa homodimer (NR concentration 90 nM)
# Outline: as §1
# [8] = test system: VDR:RXRa (NR concentration 270 nM, RXRa partner concentration 90 nM)
# Outline: as §1
# [9] = test system: VDR homodimer (NR concentration 270 nM)
# Outline: as §1
Sequence,PBM binding z-score [1],PBM binding z-score [2],PBM binding z-score [3],PBM binding z-score [4],PBM binding z-score [5],PBM binding z-score [6],PBM binding z-score [7],PBM binding z-score [8],PBM binding z-score [9]
CATCCAAGGTCAATGCTAGGTCAGTGAAAGCATT,4.85,7.59,6.9,3.53,5.4,4.39,2.95,4.82,3.16
TAGCCTAGGTCAATGGGCCAGTATAGTACGCATC,3.07,3.64,4.52,0.537,2.12,2.16,0.256,1.1,0.391
TATACAGGGTCAAAGGCCAGAGTTCGAATGTCGA,3.91,5.81,5.41,3.27,7.53,3.61,1.03,5.34,4.77
TCTGCTAGGTCAGTTGGTCAGCGAACGAGCTGCC,2.57,2.96,3.87,0.527,0.834,1.21,-0.151,0.114,-0.461
AATACAGGGTCATCGTAGGCCAGAGTACGCACAG,3.55,5.49,5.05,3.55,6.83,4.6,1.54,5.37,3.35
CGAACTAGCTCATCCAGGACAGTGAATACATTGA,0.118,-0.191,0.156,0.64,0.0877,1,0.936,-0.134,0.271
TGTGCTAGGTCAACGATGGTCAGCTAATCTGCTA,3.4,3.88,5.19,0.342,2.45,3,0.529,1.65,-0.186
TCTAGCAGGCCAGGGGGTCACTCAAGAGGTACGG,3.61,5.22,4.08,1.3,5.38,3.35,1.52,4.25,2.91
CCTACTGGCCCAAAGGTCATTGATTCCAATGCTC,4.89,4.89,4.36,1.06,5.05,3.3,0.916,4.28,2.14
GCTGCTAGGTCAACTGATGGTCAGCTACAGCTCG,3.81,5.01,5.31,1.56,2.82,2.94,0.9,1.51,0.228
TTACCAAGGTGAAACGTCGTTGATGCACGCCTTG,0.238,0.69,0.555,0.0137,1.01,1.59,0.421,-0.243,-0.415
TAGCCTAGGTCATGGGCCAGTATTCCACGCGAAC,2.79,4.27,4.6,0.71,3.8,2.99,1.33,2.09,0.208
TCTAGTTGGTCAAAGGTCACAGACTCGAAATGCG,5.18,7.34,6.39,1.36,8.58,4.16,1.98,5.45,2.22
CCAGACAGGAGAAAGGTAACTCAGTCTGGTACGC,0.0408,0.115,-0.016,-0.0562,0.502,-0.00788,-0.183,0.0971,-0.102
TCTTATAGATCAGCAGGTTAAGAAAGCTGGCCAA,-0.092,0.0544,-0.0955,0.704,0.376,0.0186,-0.656,0.455,-0.144
CGAACTAGGTCAGAACAGGACAGTGAAGGATGAT,1.92,2.45,3.34,0.418,1.23,3.41,0.173,0.634,-0.0967
TCTTGTAGATCACGCAGGTTAAGAAAGCCTGAGT,0.254,0.174,0.0532,0.693,0.723,0.601,-0.33,0.662,-0.258
TCTGCTAGGTCAGTTGGTGAGCTAACGAGCTGCC,1.93,2.27,3.76,0.367,0.541,1.04,-0.41,-0.377,-0.739
TCATATAGGTAAATGCTAGGTGATAGTCCGATCT,-0.0324,0.496,0.457,1.37,0.854,0.78,0.138,0.757,0.168
TTTGCTAGGTCAACGATGGTCAGCTAATCTGCTA,3.69,4.05,5.28,1.02,2.67,3.33,1.02,1.9,0.00226
ACTAGTTAGTCAGCTGAGGTCACACACAATTCGG,4.4,3.65,3.31,1.91,4.01,4.76,5.46,4.19,3.81
CCGACTGGGGCAAAGGTAACCATACTCAGTACGA,0.873,1.28,0.824,-0.208,1.19,0.563,-0.249,0.122,-0.353
ATTCAAAGTTCAGGACGAGGTAACGTAAAGCACG,3.31,4.56,4.73,2.99,3.08,3.82,2.01,3.14,2.3
CCTAGCAGGCCAATCTCGGTCACTCAAGGCTTGA,1.46,0.504,1.24,0.398,-0.123,1.92,-0.183,-0.37,-0.29
TCTAGCAGGCCAGAGGATCACTCAAGAGGTACGG,-0.66,-0.277,-0.18,-0.0121,0.0922,-0.78,-0.974,-0.662,-0.819
CGACCTAGGTCAGAACAGGACAGTGAAGGATGAT,2.62,3.3,4.04,0.773,2.21,3.83,0.505,1.05,0.303
